# According to ChEMBL document CHEMBL4513216, “Probing the Open Global Health Chemical Diversity Library for Multistage-Active Starting Points for Next-Generation Antimalarials” (ACS Infect Dis, 2020):
# In all, about 69,000 compounds went through this assay and about 8,600 (12%) showed an effect of 50% or more. Many of the other results were omitted from the sample, so strong results are more common in it than they were.
# Tested on: Plasmodium berghei
# Experiment: Screen against P. berghei liver stage (PbLuc), transformed with Luciferase, at 10uM
# Type: functional, HepG2
# Conditions: tested at 10 uM
row,Compound,INHIBITION [%]
1,CC(C)(C)CC(NC(=O)c1nc(=O)[nH][nH]1)c1ccc(F)cc1 (stereo unspecified),22.8
2,O=C(Cn1cc(I)cn1)Nc1cccnc1,4.74
3,COc1cc(C(=O)NCc2ccc3c(c2)CCCN3C)cc(OC)c1Br,34.7
4,NCCCC(=O)N1CCC2(CC1)CN(C(=O)c1ccc(Cl)cc1)CCO2,4.35
5,CCc1nccn1CCNC1CCN(c2nc3ccc(Cl)cc3s2)CC1,78.1
6,CN1N=C(C(=O)NCCc2ccc(OC3CCCC3)cc2)CCC1=O,45.4
7,CC(C(=O)N1CCCN(Cc2cnn(C(C)C)c2)CC1)n1ccnc1 (stereo unspecified),48.1
8,COCCN1CCO[C@H]2CCN(C(=O)c3cccs3)CC[C@@H]21,-18.3
9,CC(C)(C#N)c1ccccc1CN1CCC(N2CCCC2=O)CC1,57.7
10,NCc1cnn(-c2ccccc2C(=O)NCCCn2ccnc2)c1,54.6
11,Cc1cnc(C(=O)N(C)[C@@H]2CCC[C@@H](Oc3ccccc3)[C@@H]2O)cn1,17.1
12,CCc1nc(C)sc1CN1CC[C@](O)(CC)[C@H](O)C1,-31.7
13,CC(NC1(CNC(=O)NC2CC2)CCOCC1)c1ccccc1 (stereo unspecified),43.1
14,CCSc1ccc(C(=O)N2CC[C@](O)(CC)[C@H](O)C2)s1,53.9
15,Cc1ccc2c(c1C)OCC2NCc1ccc(C#N)cc1 (stereo unspecified),40.9
16,Cc1c(CN2CCCC(C(=O)c3ccccc3)C2)cc(C#N)n1C (stereo unspecified),7.97
17,Cc1cc(CN(Cc2cccnc2)CC2CCCO2)on1 (stereo unspecified),48.2
18,FC(F)(F)C1CCc2nnc(CNCc3cccs3)n2C1 (stereo unspecified),26
19,CC(C)=CCN1C(=O)[C@@H]2CC[C@H]1CN(C(=O)CCc1nnc(Cl)[nH]1)C2,-15.3
20,O=C(c1ccc2[nH]cnc2c1)N1CCC(COc2ccccn2)CC1,32.3
21,CNC(=O)c1cn2cc(-c3ccc(F)cc3)n(CC=C(C)C)c(=O)c2n1,69.3
22,O=C(O)c1ccc2c(CN3CCOCC3)c[nH]c2c1,56.5
23,COc1ccc2c(c1)nc1n2[C@@H](CNCc2ccccc2)COC1,43.1
24,CN(C)C(=O)[C@H]1C[C@H]2CN(c3ncccn3)C[C@@H]1O2,-5.63
25,c1cncc(N2CCCC3(CCN(CC4CCCO4)CC3)C2)c1 (stereo unspecified),3.58
26,Cn1ncc2c(=O)[nH]c(CN(Cc3ccco3)C3CC3)nc21,47

row,Compound,INHIBITION [%]
1,COCCC1(CNC(=O)Nc2ccnc(C)c2)CCCC1,57.4
2,Cc1cc(CN2CCN(CC(O)c3cccc(F)c3)CC2)no1 (stereo unspecified),-17.6
3,O=C(Cc1ccc(F)cc1)NCCNCc1cccc(O)c1,5.9
4,OCC1(O)CCCN(Cc2ccccc2OCCc2ccccc2)CC1 (stereo unspecified),52.6
5,O=C(c1nc(=O)[nH][nH]1)N1CCCC(c2cc(C(F)(F)F)[nH]n2)C1 (stereo unspecified),29.1
6,O=C(c1cnccn1)N1C[C@@H]2CN(Cc3cccnc3)CCO[C@@H]2C1,22.5
7,N#Cc1ccc(NC2CCN(c3ncccn3)CC2)cc1Cl,28.7
8,Cc1ccc(N2CCc3ncnc(C4CC4)c3CC2)nn1,58.4
9,CCN1CCN(C(=O)NCCOc2ccc3c(c2)OCO3)CC1,2.63
10,CCN(CC)C(=O)[C@@H]1C[C@H](n2cc(-c3ccccn3)nn2)CN1,34
11,COCC1CN(Cc2ccccn2)Cc2nn(C)cc21 (stereo unspecified),60.2
12,CCC(C)(C)c1cc(-c2c(C)nn(CCO)c2C)c(C#N)c(N)n1,-24.6
13,CC(=O)N1CCCC1c1cc(N2CCN(C3CCCC3)CC2)cc(C)n1 (stereo unspecified),34.5
14,Cc1cc(C)n(CC(=O)N2CCC(c3cc4cccnc4[nH]3)CC2)n1,1.62
15,CCOC(C)c1nccn1Cc1c(C)noc1C (stereo unspecified),3.19
16,Cc1nc2c(c(N3CCN(c4ncccc4C(N)=O)CC3)n1)CCNC2,32.5
17,COCC(=O)N1CC[C@]2(O)CCN(Cc3ccsc3)C[C@@H]2C1,10.5
18,CCC(C)c1ccc(NC(=O)C2CCN(C(=O)N(C)C)CC2)cc1 (stereo unspecified),76.9
19,CN(C(=O)CSc1ncc[nH]1)c1ccccc1,49.6
20,CC(C)[C@H]1CN(CCCO)C[C@@H]1NC(=O)CCC(F)(F)F,20.2
21,CCc1nccn1C1CCCN(C(=O)c2ccc(NC3CC3)nc2)C1 (stereo unspecified),-40.0335
22,CNC(=O)c1cnc(/C=C/c2cc(OC)cc(OC)c2)s1,-76.5
23,COCCN1CCC(c2nc3ccc(NC(C)C)cn3n2)CC1,19.5
24,CCc1cc(O)nc(C2CCCN(Cc3ccncc3)C2)n1 (stereo unspecified),47.1
25,Cc1cccc(CO[C@@H]2CO[C@@]3(CCN(S(=O)(=O)N(C)C)C3)C2)n1,63.5
26,CCC[C@H]1CN(S(=O)(=O)c2c(C)noc2C)C[C@@H]1N,-28.9

row,Compound,INHIBITION [%]
1,Cc1cccc(C(=O)N(CC(=O)O)CC(C)C)c1,28.1
2,COCCOCC(=O)Nc1ccc(F)cc1C,55.4
3,O=C1CC[C@H]2[C@H](CCN2C(=O)C2CCOC2)N1Cc1ccncc1 (stereo partly specified),54.7
4,CCOc1cccc(C(C)NCc2ccc(OC)c(OC)c2OC)c1 (stereo unspecified),38.5
5,NC(=O)C1CCN(CC(=O)NCCn2cc(Cl)cn2)CC1,45.2
6,Cc1ccn2c(F)c(C(=O)N3CCC4(CCC(=O)N(C)C4)CC3)nc2c1,20.5
7,Cc1ccc(OCCC(=O)N(C)CC(=O)Nc2cc(C)on2)c(C)c1,52.2
8,CC(C)Sc1ncccc1C(=O)NCc1ccc(CS(C)(=O)=O)cc1,14.4
9,O=C1CN(CC2CC2)Cc2nc(NCCc3ccccn3)sc21,23.4
10,CN(C)C(=O)CN1CCC2(CCN(S(C)(=O)=O)CC2)C1=O,18.6
11,Cn1ccnc1CN1CC[C@@H](NS(C)(=O)=O)[C@@H]1Cc1cccnc1,13.6
12,O=C(C1CC1)N1CCc2ccccc2C12CCNCC2,55.4
13,CCN(CC)CCNC(=O)CCc1c(C)nn(-c2cccc(Cl)c2)c1C,48
14,NC(=O)CN(Cc1ncc(-c2ccc(F)cc2)o1)C1CCCC1,-13.6
15,O=C(c1ccco1)N1CCc2c(COCC3CC3)cncc2C1,-3.88
16,CCn1cnnc1CNC(=O)N1CCC(OCc2ccccc2)CC1,23.4
17,OCc1ccc(CN2CCC(n3cc(C4CCCCC4)nn3)CC2)o1,48.8
18,Cc1nc(C2CCN(C(=O)c3cc(C4CC4)[nH]n3)CC2)no1,11.9
19,CC(NC(=O)CCc1cccs1)c1nnc2n1CCCCC2 (stereo unspecified),-29.1
20,CC1CCC(O)(CSc2nnnn2C2CC2)CC1 (stereo unspecified),-44.2
21,COc1ccccc1C(=O)N1CCOCC1c1c(C)n[nH]c1C (stereo unspecified),-34.8
22,Fc1ccc(NCc2nnsc2Cl)c(OC(F)F)c1,47.4
23,COCCNc1nc(-c2ccc(S(=O)(=O)N3CCCCCC3)cc2)cs1,62.8
24,CCc1ncc(C(=O)N2CCC(O)(CN3CCOCC3)C(C)(C)C2)cn1 (stereo unspecified),10.9
